Compounds with a hit are over-represented: about 6.6% of the library has one in this group of screens.
MPTP inh = permeability transition pore inhibition; isolated mouse mitochondria, Ca2+ swelling absorbance, 30 min; inhibition, % at 10 µM; AID 602449; 360,000 compounds, 1.4% hits;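 active = inhibition of 50% or more, scaled per plate between neutral and stimulator controls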;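 note: 0% = DMSO wells given calcium and 100% = 1 mM EGTA wells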
CSC inhib = cancer stem cell inhibition. cancer stem cell-like cells viability, luminescence. inhibition, % at 7.5 µM. 300,000 compounds, 1.1% hits. AID 2717; in the data active = inhibition above about 75%; inconclusive = no clear call, values can overlap the other calls; tested in HMLE shEcad cells
Mdm2-MdmX inh = inhibitors of human Mdm2/MdmX interaction | O15151+Q00987 | SaOS-2 split-luciferase Mdm2/MdmX complementation, luminescence | inhibition, % at 8 µM | 330,000 compounds, 3% hits | AID 485346;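 active = inhibition of at least 50% at 8 µM in the primary screen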
Beta cell apopt = beta cell apoptosis inhibition; INS-1E cytokine-induced death, ATP luminescence, 48 h; percent of positive-control rescue, neutral wells zero; protection from apoptosis, % (no concentration beside the values); 300,000 compounds, 0.8% hits;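 active = Every replicate reaches about 75%, or at least half do and their mean reaches it too, limit read from the data; inconclusive = At least half of replicates reach the limit but their mean does not; inactive = Under half of replicates reach the limit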;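 note: 0% = cytokine-treated negative control wells and 100% = positive control rescue; higher means more ATP so stronger rescue from cytokine killing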
Gli-Sufu antag = antagonists of Gli-Sufu signaling | 340,000 compounds, 0.74% hits | Sufu-KO-LIGHT fibroblasts, Gli luciferase reporter luminescence | inhibition, % at 5 µM;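 active = inhibition above about 55%, limit read from the data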;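 note: 0% = DMSO-treated cells and 100% = wells with medium but no cells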
NR3A LBD binder = NR3A (human) ligand-binding domain modulation | AID 1259313 | NR3A LBD differential scanning fluorimetry, Tm shift; 0% = protein alone, 100% = glycine-bound protein | Tm shift relative to glycine control, % at 25 µM | 340,000 compounds, 2.5% hits;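 active = melting temperature shift of at least 10% of the positive control shift, at one fixed dose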
Mdm2 MdmX conf = human Mdm2/MdmX binding inhibition, confirmed; 10,000 compounds, 55% hits; luminescent assay; shares compounds with Mdm2-MdmX inh; inhibition, % at 8 µM; AID 489028; in the data active = inhibition above about 40%
Full FLuc ctr = full-length luciferase inhibition in Mdm2/MdmX counter-screen; shares compounds with Mdm2-MdmX inh; SaOS-2 full-length luciferase counterscreen, luminescence; inhibition, % at 8 µM; 6,200 compounds, 77% hits; AID 504607;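 active = mean inhibition at 8 µM reaching about 37%, which flags the compound as non-specific, limit read from the data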;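 note: p53-null SaOS-2 cells with luciferase driven by a doxycycline-inducible promoter; compound on cells about two nights before reading with doxycycline added after day one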
* hit, by the source's call; u = inconclusive; x = no result given.

SMILES	MPTP inh	CSC inhib	Mdm2-MdmX inh	Beta cell apopt	Gli-Sufu antag	NR3A LBD binder	Mdm2 MdmX conf	Full FLuc ctr
CCOC(=O)N1CCc2c(sc(NC(C)=O)c2C(N)=O)C1	-1	-3	13	0	0	-1	x	x
O=C1N/C(=C\c2ccc(N3CCOCC3)c(F)c2)C(=O)N1Cc1ccccc1	-1	52	73*	28	-2	-1	40*	74*
Cc1nn(-c2ccccc2Cl)c(Cl)c1/C=N/Nc1nc2ccccc2s1	10	27	87*	7	86*	2	96*	56*
CCn1cc([N+](=O)[O-])c(C(=O)N2N=C(c3ccc(OC)cc3OC)CC2c2ccccc2O)n1 (stereo not given)	3	0	15	x	-5	-5	x	x
Oc1ccccc1N1CCN(c2ncnc3scc(-c4ccccc4)c23)CC1	1	26	59*	5	11	-15	30	x
O=C(COc1ccc2ccccc2c1Br)Nc1cccnc1	0	2	11	-4	-22	0	x	x
Cc1ccc(OCCN2C(=O)C(=O)c3cc(C)ccc32)cc1	2	u	62*	15	33	-1	61*	79*
Cc1ccc(NC(=O)CCC(=O)NNC(=O)COc2ccc([N+](=O)[O-])cc2)c(C)c1	-2	-10	9	0	-1	1	x	x
Cc1cccc(-c2cc3nc(C)cc(NCCCN(C)C)n3n2)c1	0	x	65*	x	10	-10	20	x
COc1cc2ccc(CC(N)=O)cc2cc1OC	-1	x	x	x	x	x	x	x
CN(CCO)c1c2c(nc3cc(-c4cccc(F)c4)nn13)CCCC2	2	5	-75	-2	-42	-2	x	x
Cn1cnnc1SCC(=O)Nc1ccc2ccccc2c1	-1	x	8	-6	-4	-1	x	x
COc1cccc(/C=N/NC(=O)c2[nH]c(C)c(C(=O)N/N=C/c3cccc(OC)c3O)c2C)c1O	37	93*	62*	37	-5	9	43*	70*
Cc1nc(Cl)c(N=Cc2cccc([N+](=O)[O-])c2)c(Cl)n1	0	-7	-5	-7	-11	3	x	x
Cc1oc(-c2ccccc2)cc1C(=O)Nc1ccccc1	-3	5	8	7	15	4	x	x
Cc1csc2nc(COC(=O)c3ccc(Cl)c([N+](=O)[O-])c3)cc(=O)n12	-1	-16	89*	-1	-13	3	8	x
CC(=O)c1cccc(NC(=O)c2ccoc2C)c1	0	-3	12	-4	0	-1	x	x
Cc1ccccc1N(CC(=O)NC1CCCCC1)C(=O)CCCC(=O)Nc1ccccn1	-1	-13	-15	-5	19	-1	x	x
CN(CC(=O)Nc1ccc(N2CCOCC2)cc1)C(=O)c1ccc(CS(C)(=O)=O)cc1	1	-11	9	-10	-15	-13	x	x
CCCn1nc(C(=O)N2CCN(S(=O)(=O)c3ccc(C)c(C)c3)CC2)c2ccccc2c1=O	-1	x	26	0	12	-1	x	x
COc1cc2[nH]c3c(N4CCN(c5ccccn5)CC4)ncnc3c2cc1OC	1	22	69*	27	6	2	41*	53*
O=C1NC(=S)S/C1=C\c1ccc(SCc2ccco2)o1	13	14	x	-2	-1	-3	x	x
COc1cc(-c2nc3ccc4ccccc4c3c3c2CCC3)cc(OC)c1OC	1	30	62*	32	3	-1	57*	57*
COc1ccccc1-c1cnnc(N/N=C/c2ccc(-c3cccc(Br)c3)o2)n1	3	-7	16	15	10	-3	x	x
O=C1CCN(S(=O)(=O)c2ccccc2)CCN1CCOCc1ccc(C(F)(F)F)cc1	22	-1	22	-2	9	1	x	x
SMILES	MPTP inh	CSC inhib	Mdm2-MdmX inh	Beta cell apopt	Gli-Sufu antag	NR3A LBD binder	Mdm2 MdmX conf	Full FLuc ctr
C=CCNC(=O)c1ccc(CN(c2ccc(OCC)cc2)S(=O)(=O)c2ccc(C)cc2)cc1	0	64	50	-1	12	1	40	50*
CSCCC(NC(=O)c1ccccc1Br)C(=O)NNC(=O)c1cc(C)oc1C (stereo not given)	-1	0	-20	-3	-4	-1	x	x
CC(/C=C1\SC(=S)N(CC(=O)O)C1=O)=C\c1ccccc1	5	0	-18	-6	2	0	x	x
CN(C)C=Nc1ncc2c3ccccc3n(CCN(C)C)c2c1C#N	4	7	60*	-4	3	-1	62*	22
CC1CCN(c2ccc(-c3cccc(NC(=O)C(F)(F)F)c3)nn2)CC1	1	25	73*	26	44	-6	69*	36*
CCOC(=O)CCCCCC(=O)Nc1ccc2c(c1)C(=O)N([C@H](C)CO)C[C@H](C)[C@H](CN(C)C(=O)C1CCCCC1)OCCCC[C@@H](C)O2	0	x	x	x	x	x	x	x
C=CCCC(=O)Nc1nc(C)c(-c2csc(Nc3ccccc3OC)n2)s1	-1	55	60*	6	-7	-6	56*	56*
O=C(N/N=C/c1cccc(Oc2ccccc2)c1)c1cccc(O)c1	0	60	35	-5	-44	10	x	x
Cc1oc2c(c1C(=O)c1ccccc1)C(=O)C(=O)c1ccccc1-2	1	98*	97*	104*	6	-2	72*	0
COc1cc(C2=NOC(C(=O)NCc3ccc(F)cc3)C2)cc(OC)c1OC (stereo not given)	0	x	61*	22	46	0	58*	83*
COc1cc2nc(N3CCN(c4cc(C)ccc4C)CC3)nc(N)c2cc1OC	6	106*	95*	118*	22	-12	86*	51*
O=C(/C=C/c1cccc(Cl)c1)c1nc2ccccc2[nH]1	-2	84*	92*	-3	-1	-15	4	x
Nc1oc2ccccc2c(=O)c1C=O	18	10	7	-1	8	0	x	x
COc1cc2sc(NC(=O)c3ccco3)nc2cc1Cl	1	21	64*	0	-69	5	-56	x
N/C(Cc1ccc([N+](=O)[O-])cc1)=N\OC(=O)C(c1ccccc1)c1ccccc1	3	-4	70*	11	2	0	50*	79*
N/C(Cc1ccc([N+](=O)[O-])cc1)=N\OC(=O)c1ccccc1Br	1	2	60*	3	2	12*	30	x
COc1ccc(CNCc2cn(-c3cccc(F)c3)nc2-c2ccc(C)o2)cc1	2	-4	52*	0	-24	-1	13	x

Bioassay records: PubChem BioAssay, several laboratories
